# Source: PubChem
# Shown is part of a subset that was picked to be rich in hits.
# Dicer inh: blocks human Dicer maturation of pre-miR-21. 6% of 47,000 active. cat-ELCCA pre-miR-21 Dicer processing, chemiluminescence; hits give high values. Q9UPY3. z-score at 25 µM. AID 1347074; in the data active means z-score above about 3, passing the limit was not always enough;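 further: higher signal means more uncleaved substrate so more Dicer inhibition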
# Hits are given with their value; n = inactive.
SMILES,Dicer inh
CN(C)c1ccc(C2Nc3ccccc3NC3=C2C(=O)CC(c2ccccc2)C3)cc1 (configuration not stated),n
Cc1nc(N2CCCC2)ncc1S(=O)(=O)c1ccc(Cl)cc1,n
Cc1nn2c(C(F)(F)F)cc(-c3ccc(Cl)cc3)nc2c1Cl,n
C=CCN1C(=O)C(O)(CC(=O)c2cc(C)ccc2C)c2ccccc21 (configuration not stated),9.4
OC(COC1CCCCC1)Cn1c2ccccc2c2ccccc21 (configuration not stated),n
CC1=C(C(=O)OCCOC(C)C)C(c2ccc(C)o2)C2=C(CCCC2=O)N1 (configuration not stated),n
COc1ccc(COC(=O)C2=C(C)NC3=C(C(=O)CCC3)C2c2ccc3c(c2)OCO3)cc1 (configuration not stated),n
CCNc1cc(NC(C)C)nc(Oc2ccc(OCC(=O)OC)nn2)n1,n
Brc1cn[nH]c1/C=N/Nc1nc(-c2ccccc2)cs1,3.17
COc1cc(C2c3c(oc4cc(C)c(C)cc4c3=O)C(=O)N2c2ccc(C)cn2)ccc1O (configuration not stated),14.6
O=C(O)CCCNc1ncnc2ccccc12,n
Cc1csc(Nc2cccc3ccccc23)n1,3.27
COc1cc(N)c(Cl)cc1C(=O)OCCN1CCCCC1,n
Cn1c(=O)c2c(ncn2CC(=O)Nc2ccc(Br)cc2F)n(C)c1=O,n
COC(=O)c1c(N)oc2c(-c3ccc(C)cc3)c3c(C(=O)OC)c(N)oc3cc12,3.8
Cc1ccc(C2CC(C(F)(F)F)n3ncc(C(=O)NCC4CCCO4)c3N2)cc1 (configuration not stated),n
CC1=C(C(=O)OC2CCCC2)C(c2coc3ccc(Cl)cc3c2=O)C2=C(CCCC2=O)N1 (configuration not stated),n
O=C(CO/N=C/c1c(Cl)cccc1Cl)NNC(=O)c1cccc(Cl)c1,n
Cc1nc(NC2=NCN(C(C)C)CN2)nc2ccccc12,n
CN(C)/C=C(\C(=S)c1ccccc1)c1ccccc1,n
COc1ccc(C(=O)O/C(=C/c2nccn2C(=O)c2ccc(OC)cc2)c2ccc(OC)cc2)cc1,n
O=C(CSc1ncn[nH]1)c1ccc(-c2ccccc2)cc1,n
CCc1ccc2nc(Nc3ncc4c(n3)CC(c3ccco3)CC4=O)nc(C)c2c1 (configuration not stated),n
CCOC(=O)C1=C(C)NC2=C(C(=O)CC(c3ccccc3)C2)C1c1cccc2ccccc12 (configuration not stated),n
CCCCNC(=O)Oc1ccc2sc(=O)oc2c1,n
SMILES,Dicer inh
Cc1cc2nc(C(F)(F)F)cc(C)n2n1,n
COc1cc(OC)cc(C(C)(C)OC(=O)N[C@@H](CC(C)C)C(=O)O)c1,n
CCn1c2c(c(=O)[nH]c1=O)C(c1ccc(C)cc1)C1=C(N2)c2ccccc2C1=O (configuration not stated),n
Cn1c(=O)c2c(nc(Oc3ccc(F)cc3Cl)n2C)n(C)c1=O,n
CN(C)c1ccc(/C=C/c2noc(-c3ccccc3O)n2)cc1,5.8
C=CCSc1nnc2c(n1)OC(c1ccccc1OCC(=O)O)Nc1ccccc1-2 (configuration not stated),n
O=C(Cn1nc(-c2ccccc2)c2ccccc2c1=O)c1ccc(F)cc1,n
O=c1c2c(nc(NCCCO)n1-c1ccccc1)-c1ccccc1CC21CCCC1,n
N/C(=N\OC(=O)N1CCOCC1)c1cccc(C(F)(F)F)c1,n
N/C(=N\O)c1c(Cl)cccc1Cl,n
COCc1cc(C)nc(N2CCN(Cc3ccccc3)CC2)c1C#N,n
CSc1ccc([N+](=O)[O-])cc1C(=O)/C=C/N(C)C,6.17
COc1cc(C2c3c(oc4ccc(Br)cc4c3=O)C(=O)N2Cc2ccccc2)ccc1O (configuration not stated),n
N#CC(=C1SCCS1)c1ccc(Cl)cc1,4.68
CCC(=O)c1cn(CC(=O)N2CCOCC2)c2ccccc12,n
O=C(c1ccc(Br)cc1)C(C(=O)N1CCCCC1)n1ccccc1=O (configuration not stated),3.3
Cn1nc(-c2ccccc2)cc1NC(=O)Nc1ccc(OC(F)(F)F)cc1,n
CCCOC(=O)C1=C(C)NC2=C(C(=O)CC(c3cccs3)C2)C1c1coc2ccc(C)cc2c1=O (configuration not stated),n
N/C(=N\OC(=O)Nc1ccc(Cl)cc1)c1nccnc1Oc1cccc(C(F)(F)F)c1,n
CN(c1ccc([N+](=O)[O-])cc1Cl)C1CCCCC1,n
Cc1onc(-c2ccccc2Cl)c1NC(=O)Nc1cc(C(F)(F)F)cc(C(F)(F)F)c1,n
CCOC(=O)c1cnc(C(F)(F)F)nc1Oc1ccccc1,n
Cc1nn(-c2ccc([N+](=O)[O-])cc2)c(N)c1C(N)=S,n
O=C(NNc1ccccc1)Nc1cc(Cl)sc1Cl,n
Nc1ccc2oc(-c3cccc4c(Br)cccc34)nc2c1,n
SMILES,Dicer inh
CCOC(=O)c1c(N)oc2c(-c3ccc(CC)cc3)c3c(C(=O)OCC)c(N)oc3cc12,n
O=C(Nc1cccc(C(F)(F)F)c1)c1cncc(C#Cc2ccccc2)c1,n
CC(C)(C)C(=O)C(C#N)=C1SCCS1,n
Cc1cc(=O)n(C)c(=O)n1CCCCO,n
O=C(ON=C1CC2CCCC(C1)N2Cc1ccccc1)c1ccc(F)cc1,3.12
CCCN1CNc2c(c(=O)n(C)c(=O)n2C)C1,n
Cc1nc2ccc(Oc3ccc4nc(C)[nH]c4c3)cc2[nH]1,n
COc1ccc(Nc2nc3c4ccccc4n(C(C)=O)c3s2)cn1,n
c1ccc(CNc2nnc3c4ccccc4c4ccccc4c3n2)cc1,n
N/C(Cc1cccc2ccccc12)=N\OC(=O)Nc1ccc(Cl)cc1,n
Cc1sc2ncn(CC(=O)NCC(=O)O)c(=O)c2c1C,n
O=C(NCc1ccc2c(c1)OCO2)N1CCOCC1,n
Cc1ccc(Cc2c(C)[nH]c3[nH]n(-c4ccccc4)c(=O)c3c2=O)cc1,n
FC(F)(F)c1cnc(SCc2c(Cl)cccc2Cl)c(Cl)c1,n
c1ccc(Nc2nc(-c3ccccc3)nc3ccccc23)cc1,n
CN(C)CCN1C(=O)C(=O)c2ccccc21,n
Cc1ccc(-c2noc(-c3ccc(Oc4cc(Cl)cc(Cl)c4)o3)n2)cc1,n
Cc1ccc2c(c1)NC(c1ccccc1)C1=C(CC(C)(C)CC1=O)N2 (configuration not stated),n
Cc1cc(C)nc(SCC(=O)c2ccc(O)c(O)c2)n1,3.15
CC(C)OC(=O)c1cccc2c1-c1ccccc1C2=O,n
CC(C)(C)c1cc(Oc2ncccc2[N+](=O)[O-])ccc1Oc1ncccc1[N+](=O)[O-],n
Cc1ccc2ncc(NC(=O)c3ccc(F)cc3)c(=O)n2c1,n
CCc1ccc(C(=O)CC2(O)C(=O)Nc3ccc(C)cc32)cc1 (configuration not stated),n
Cc1ccc2ccc(C(Nc3ccccn3)c3cccc(Cl)c3)c(O)c2n1 (configuration not stated),16
COc1ccc(Cc2nnc(N)o2)cc1OC,n
COc1cc2c(cc1OC)C(C)N(C(=O)CCCC(=O)O)CC2 (configuration not stated),n
